# Measured values from PubChem BioAssay (NCATS).
# Records with an inconclusive call do not appear. Calls of active or inactive are those of the source. The call rests on the fitted dose curve; in most records, active means well fitted inhibition curve with a large enough effect; inconclusive means small, poorly fitted or top-dose-only effect; inactive means flat fitted curve, though single readings scatter. Where a SMILES comes first, the peptide text is derived from it. [ ]: non-standard residue; d: D form.
# Target: Glutathione peroxidase 1 (Homo sapiens) (UniProt P07203)
# Sequence (P07203 whole entry, looked up): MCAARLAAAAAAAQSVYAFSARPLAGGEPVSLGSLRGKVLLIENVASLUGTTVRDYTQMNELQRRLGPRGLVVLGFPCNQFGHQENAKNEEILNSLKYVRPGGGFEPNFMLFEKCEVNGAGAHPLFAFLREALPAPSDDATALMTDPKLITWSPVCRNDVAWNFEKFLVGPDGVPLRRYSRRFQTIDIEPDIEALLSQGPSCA
# Assay: Primary qHTS Assay for Inhibitors of Recombinant Selenoprotein Glutathione Peroxidase 1 (GPX1) (AID 1845191); further: nearly all actives have a fitted effect of over 65% in size
# Conditions: recombinant GPX1, GR-coupled NADPH fluorescence, 15 min; series mostly up to 48.8 µM; activity, negative = inhibition: at the top concentration
# Procedure, shortened: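 GR-coupled readout: NADPH consumption tracked by fluorescence, ex 340/em 450 nm, at t=0 and after 15 min at RT. Final mix 10 nM GPX1, 1 mM GSH, 0.5 mM CHP, 0.5 mM NADPH, 100 nM GR, 0.01% BSA, following 30 min enzyme–compound preincubation.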
# On the % scale 0 is the no-effect control and ±100 the full control effect.
SMILES,"activity, negative = inhibition",outcome
CC(C)=CCC[C@](C)(O[C@@H]1O[C@H](CO[C@@H]2OC[C@@H](O)[C@H](O)[C@H]2O)[C@@H](O)[C@H](O)[C@H]1O)[C@H]1CC[C@]2(C)[C@@H]1[C@H](O)C[C@@H]1[C@@]3(C)CC[C@H](O[C@@H]4O[C@H](CO)[C@@H](O)[C@H](O)[C@H]4O[C@@H]4O[C@H](CO)[C@@H](O)[C@H](O)[C@H]4O)C(C)(C)[C@@H]3CC[C@]12C,3.67% [at 27.7 µM] (inactive),
C=CC(C)(CC/C=C(\C)CC/C=C(\C)CC(O)/C=C(\C)C(=O)O)O[C@@H]1O[C@H](CO)[C@@H](O)[C@H](O)[C@H]1O[C@@H]1O[C@H](CO)[C@@H](O)[C@H](O)[C@H]1O (stereo not given in full),,inactive [at 15.3 µM]
CC(C)c1cc2c(c(O)c1O[C@@H]1O[C@H](CO)[C@@H](O)[C@H](O)[C@H]1O)CC1(O)CCC(O)C(C)(C)C1CC2 (stereo not given in full),-17.2% [at 27.7 µM] (inactive),
CC(=O)N[C@H](Cc1ccc(O)cc1)C(=O)N[C@H](CCCN=C(N)N)C(=O)N[C@H](Cc1ccccc1)C(N)=O (Ac-[dY]-[dR]-[dF]-NH2),,inactive
COCC(=O)Nc1cc(Sc2ccccc2)ccc1N=C(NC(=O)OC)NC(=O)OC,-20.1% (inactive),
